Results reported in PubChem BioAssay AID1345082 (National Center for Advancing Translational Sciences (NCATS), 2018).
The campaign covered roughly 94,000 compounds. About 4,000 (4.3%) were called active. Another 29% or so got no clear call; they are omitted. This is one part of a sample in which actives are shown more often than they occur. A number with no mark means an inactive call. The call rests on the fitted dose curve; in most records, active means well fitted inhibition curve with a large enough effect; inconclusive means small, poorly fitted or top-dose-only effect; inactive means no such curve, though single readings can be large or run the other way.

Assay: Cytotoxic Profiling in NIH 3T3 Cell Line of Diverse Libraries Using Quantitative High-Throughput Screening; further: nearly all actives have a fitted effect of over 55% in size
Conditions: NIH 3T3 viability, CellTiter-Glo ATP luminescence, 48-72 h; series mostly up to 96.7 µM; activity change, negative = cytotoxicity: at the top concentration
How it was run: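 Viability of NIH 3T3 cells after 48 or 72 hr compound treatment at 37 °C was assessed by CellTiter-Glo, with luminescence imaged following a 10 min room-temperature step.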
On the % scale 0 is the no-effect control and ±100 the full control effect; potency means the concentration at half of the fitted maximal effect.

Compound | outcome | Potency | activity change, negative = cytotoxicity
CCC(CC)NC(=O)C1Cn2cccc2C(=O)N1Cc1cccnc1 (stereo not given) |  |  | -2.79%
CNC(=O)c1cn2c(n1)CN(C(C)=O)CC2 | inactive [at 174 µM] |  | 
O=C(Cc1cccc(Cl)c1)N1CCCN(c2ccc3nnc(C4CC4)n3n2)CC1 |  |  | -5.27%
CCOc1ccccc1NC(=O)Cn1c(N2CCOCC2)nc(CC)cc1=O |  |  | -21.6%
COCCN1CCCN(C(=O)c2ccccc2Cl)c2ccccc21 |  |  | -14.2%
CC(C)C(=O)NCC12CCC=C1N(C)C(=O)CC2 (stereo not given) |  |  | -0.138%
Cc1ccc(NC(=O)N[C@@H]2C=C(C(=O)NCCC(N)=O)C[C@@H](O)[C@@H]2O)cc1 |  |  | 2.14% [at 174 µM]
c1ccc2sc(C3CCCN(Cc4cc5n(n4)CCNC5)C3)nc2c1 (stereo not given) |  |  | -15.9%
COc1ccccc1CN1CC[C@@H](CO)N(C)c2ncccc2C1 |  | 35.5 µM (active) | 
O=[S+]([O-])(c1cccs1)N1CCN(c2nccc(Nc3ccccc3F)n2)CC1 |  | 25.1 µM (active) | 
O=C(CN1CCCC1=O)NCC1Cn2cccc2C(=O)N1Cc1ccccc1 (stereo not given) |  |  | -0.873%
CCOc1ccccc1CN1CCN(C2CCN(C(C)C)CC2)C(CCO)C1 (stereo not given) |  |  | -19.7%
COc1cccc2c1CCN=C2C[C@H]1CN(C(=O)C(C)(C)C)CC[C@H]1CC(=O)O | inactive |  | 
COc1ccc(CNC(=O)NCC2Cn3cccc3CN2C)cc1 (stereo not given) |  |  | 1.33%
CCc1noc(-c2cn(C3CCN(C(=O)c4ccc(Cl)cc4)C3)nn2)n1 (stereo not given) |  |  | -37.5%
CCc1ccccc1S(=O)(=O)N1CCN(C2(CC)CCN(C(=O)C(C)C)C2)CC1 (stereo not given) |  |  | -24.7%
O=C(c1ccnc(-c2nnc3ccc(N4CCOCC4)nn23)c1)N1CCCCC1 |  | 20 µM (active) | 
Cc1cccc(-c2nc3ccc(C(=O)N4CCCCC4)cc3o2)n1 |  | 10 µM (active) | 
O=C(CC1CC1)N1C[C@H]2OC(=O)N(CCc3cccc(Cl)c3)[C@H]2C1 |  |  | -8.22%
COC(=O)N1CCN(C(=O)c2cccc(-c3cccc(OC)c3)c2)CC1 |  |  | -13.9%

Compound | outcome | Potency | activity change, negative = cytotoxicity
Cc1cccc(Nc2nc(N)nc(CN3CCC4(CC3)OCCCC4O)n2)c1 (stereo not given) |  |  | 4.24%
COc1ccc(-c2[nH]nc3ncc(-c4cn[nH]c4)nc23)cc1F |  |  | -67.3% [at 138 µM]
Cc1nc(C(=O)N2CC[C@H](NS(=O)(=O)c3cccs3)C[C@H]2C(=O)N[C@H](Cc2c[nH]c3ccccc23)C(N)=O)cs1 | inactive |  | 
COCCNC(=O)c1ccc2nnc(-c3cccc(C(F)(F)F)c3)n2c1 |  |  | -16.9%
O=C(c1ccccc1Cl)N1CC2(Cc3ccccc3NC2=O)C1 | inactive |  | 
O=C(C1CCC1)N1CCC(C(=O)N2CCCC2c2ccco2)CC1 (stereo not given) |  |  | 1.21%
COC[C@H]1NC(=O)CC[C@H]1C(=O)NCc1cccc(C(F)(F)F)c1 |  |  | -13.8%
O=C(CCc1conc1-c1ccccc1)NCc1ccco1 |  |  | 0.389%
Cc1ccc(C(=O)N2C[C@@H](CO)[C@H](c3ccncc3)C2)c(C)c1 |  |  | -15%
COCCNc1ncc(C(=O)O)c(C)n1 |  |  | -8.62%
CCn1ncc(N2CCCC(CC(=O)NCc3cccnc3)C2)cc1=O (stereo not given) | inactive |  | 
COc1ccc(-n2nc(-c3ccccc3)n(CC(=O)N(C)CC(C)C)c2=O)cc1 |  | 79.4 µM (active) | 
CN(C)c1cccc(-c2ncc3c(n2)OCCN(Cc2ccc(F)cc2F)C3=O)c1 |  |  | -22.8% [at 138 µM]
Cc1cc(=O)n(CC(=O)N2C[C@H](CO)C[C@H](CN(C)C)C2)nc1C |  |  | 1.11%
Oc1ccccc1CN1CCOC[C@H]1c1ncc(-c2ccc(C(F)(F)F)cc2)[nH]1 |  | 50.1 µM (active) | 
COc1ccc2cc(-c3[nH]ncc3CN3CCN(c4cccc(C)n4)CC3)ccc2c1 |  | 28.2 µM (active) | 
COc1cccc(-c2ccc(CN3CCCC(NC(=O)NC4CCCC4)C3)cc2)c1 (stereo not given) |  |  | -37.7%
COc1ccc2[nH]cc(CCNC(=O)CC3=C4CCCCC4N(C)C3=O)c2c1 (stereo not given) |  |  | -14.7%
CCc1cccc(NC(=O)CN2C(=O)NC(c3ccc(Cl)cc3)C3=C2COC3=O)c1 (stereo not given) |  | 25.1 µM (active) | 
Cc1cccc(C(=O)N[C@@H]2CN(c3ncccn3)C[C@H]2CO)n1 |  |  | -7.33%

Compound | outcome | Potency | activity change, negative = cytotoxicity
COCCN1CCOC2(CCN(Cc3ccc(F)cc3F)CC2)C1=O |  |  | -26.7% [at 138 µM]
CC[C@H]1CN(C(=O)Nc2ccccc2)CC[C@H]1CC(=O)Nc1ccccc1 |  |  | -17.9% [at 174 µM]
COc1ccc(C(C)NC(=O)CN2C(=O)C(c3ccccc3)=NC2(C)C)cc1 (stereo not given) |  |  | -8.44%
COc1ccc(-c2ccc(C(=O)NCc3ccc(F)cc3)cc2)nn1 |  |  | -1.17% [at 138 µM]
CCN1C(=O)C2CC3(CCN(C(=O)c4cc5ccccc5[nH]4)CC3)CN2C1=O (stereo not given) |  |  | -24.2%
COc1ccc(CC(=O)NC2CCN(Cc3ccc(-c4ccccc4OC)cc3)C2)cc1 (stereo not given) |  | 31.6 µM (active) | 
CC(=O)N1CCCC1C(=O)N1CCC(c2ccccc2)CC1 (stereo not given) |  |  | 2.07% [at 138 µM]
COCCNC(=O)N1CCc2nn(Cc3ccccc3)c(=O)n2CC1 |  |  | -7.78%
O=C(NC1CCCN(Cc2ccc(-c3cncnc3)cc2)C1)c1ccccc1 (stereo not given) |  |  | -26.2%
CCOCCOC1CCN(C(=O)NCc2ccc(F)cc2)CC1 |  |  | -4.23%
CCOc1cc(C)c(CN2C[C@@H](CN(C)C)C[C@H](CO)C2)cc1C(C)C |  | 31.6 µM (active) | 
C[S+](=O)([O-])N1Cc2ccccc2OC2(CCN(C(=O)Cc3cccc(O)c3)CC2)C1 |  |  | -6.82%
CCOCCNC(=O)C1CCCCN1Cc1ccc(-c2cc(F)ccc2OC)cc1 (stereo not given) |  | 39.8 µM (active) | 
CCCN(CC1CCOC1)C(=O)Nc1cc(F)ccc1F (stereo not given) |  |  | -6.36%
Cc1ccc(NC(=O)NC[C@H]2O[C@@H](CC(=O)N3CCN(c4ccccc4)CC3)[C@H](O)[C@@H]2O)cc1 |  |  | -18%
CCCOC(=O)N1CCCC(c2nccn2CCCN(C)C)C1 (stereo not given) | inactive |  | 
Cc1noc(C)c1[S+](=O)([O-])N1CCn2c(nnc2-c2ccccc2)C1 |  |  | -32.3%
CC(=O)N1CCC(NC[C@H]2O[C@H](Cc3cc(-c4cccc(O)c4)on3)CC[C@@H]2O)CC1 |  |  | -11% [at 138 µM]
Cc1cccc(C)c1NC(=O)CN1C(=O)NC(c2ccc(Cl)cc2)C2=C1COC2=O (stereo not given) |  |  | -22.8%
O=C(Cc1ccc(F)cc1)NC1CCN(c2cc(-c3ccc(Cl)cc3)[nH]n2)CC1 |  |  | -6.32%
